Unmarked numbers belong to inactive results. Inconclusive results are not listed. Where a call stands in place of a potency, no number is given. Activity calls are given as the source filed them. The call rests on the fitted dose curve; in most records, active means well fitted curve in the direction sought with a large enough effect in the repeat runs; inconclusive means weak or mixed curves; inactive means no such curve, though single readings can be large; an effect the other way counts as inactive or inconclusive.
Experiments:
[1] = qHTS RealTime-Glo MT Cell Viability Assay in HepG2 cells - 24 hour (AID 1224867); further: nearly all actives have a fitted effect of over 50% in size
Summary of the method: (§1)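 HepG2 cells were seeded at 600 cells/well together with NanoLuc luciferase and a cell-permeant prosubstrate, preincubated 5 h at 37 C/5% CO2, then pin-dosed with compounds in DMSO. Nonlytic luminescence from viable cells was read at each time point.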

[2] = qHTS RealTime-Glo MT Cell Viability Assay in HEK293 cells - 32 hour (AID 1224868); further: top concentration of the series differs between compounds; nearly all actives have a fitted effect of over 50% in size
Summary of the method: (§2)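 HEK293 cells were seeded at 600 cells/well together with NanoLuc luciferase and cell-permeant prosubstrate, preincubated 5 h at 37 C/5% CO2, then given compound in DMSO by pintool. Luminescence from viable-cell prosubstrate reduction was read repeatedly over 40 h.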

[3] = A CellTox Green Cytotoxicity Assay to monitor cytotoxicity in HEK293 cells - 0 hour (AID 1224869); further: nearly all actives have a fitted effect of over 50% in size
Summary of the method: (§3)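 Cells (HEK293, 600/well) and dye reagent are dispensed together. After 5 h at 37 C, 23 nL compound is pinned in. Plates stay at 37 C for 40 h with fluorescence read at 0h, 8h, 16h, 24h, 32h and 40h.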

[4] = qHTS RealTime-Glo MT Cell Viability Assay in HepG2 cells - 40 hour (AID 1224870); further: nearly all actives have a fitted effect of over 50% in size
Summary of the method: (§4)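 HepG2 cells mixed with RealTime-Glo MT reagents (NanoLuc plus cell-permeant prosubstrate) were seeded at 600 cells/well, incubated 5 h at 37 C/5% CO2, then pinned with compounds in DMSO; nonlytic luminescence tracked viability during 40 h treatment.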

[5] = A CellTox Green Cytotoxicity Assay to monitor cytotoxicity in HEK293 cells - 40 hour (AID 1224871); further: nearly all actives have a fitted effect of over 45% in size
Summary of the method: as §3

[6] = qHTS RealTime-Glo MT Cell Viability Assay in HEK293 cells - 16 hour (AID 1224872)
Summary of the method: as §2

[7] = qHTS RealTime-Glo MT Cell Viability Assay in HepG2 cells - 8 hour (AID 1224873); further: nearly all actives have a fitted effect of over 55% in size
Summary of the method: as §4

[8] = qHTS RealTime-Glo MT Cell Viability Assay in HEK293 cells - 40 hour (AID 1224874); conditions: RealTime-Glo luminescence; max response: stronger effect = lower value; further: nearly all actives have a fitted effect of over 50% in size
Summary of the method: (§5)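 Real-time viability in HEK293: signal arises when living cells convert a prosubstrate for NanoLuc in the medium, so luminescence tracks viable cell number. Compound (23 nL, DMSO) added 5 h post-seeding; kinetic reads at 0–40 h, 37 C.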

[9] = A CellTox Green Cytotoxicity Assay to monitor cytotoxicity in HEK293 cells - 24 hour (AID 1224875); further: series mostly up to about 77 µM; nearly all actives have a fitted effect of over 45% in size
Summary of the method: as §3

[10] = A CellTox Green Cytotoxicity Assay to monitor cytotoxicity in HepG2 cells - 16 hour (AID 1224876); further: nearly all actives have a fitted effect of over 45% in size; further: potency means the concentration at half of the fitted maximal effect
Summary of the method: (§6)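 Cells and non-lytic dye reagent are dispensed together (600 HepG2 cells/well) and incubated 5 h before DMSO compound transfer. Kinetic fluorescence is then recorded in the same wells during 40 h at 37 C.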

[11] = qHTS RealTime-Glo MT Cell Viability Assay in HepG2 cells - 32 hour (AID 1224877); further: nearly all actives have a fitted effect of over 55% in size
Summary of the method: as §1

[12] = A CellTox Green Cytotoxicity Assay to monitor cytotoxicity in HepG2 cells - 24 hour (AID 1224878); further: nearly all actives have a fitted effect of over 45% in size; further: potency means the concentration at half of the fitted maximal effect
Summary of the method: as §6

[13] = A CellTox Green Cytotoxicity Assay to monitor cytotoxicity in HepG2 cells - 40 hour (AID 1224879); further: nearly all actives have a fitted effect of over 40% in size
Summary of the method: as §6

[14] = A CellTox Green Cytotoxicity Assay to monitor cytotoxicity in HEK293 cells - 32 hour (AID 1224881); further: nearly all actives have a fitted effect of over 40% in size
Summary of the method: as §3

[15] = A CellTox Green Cytotoxicity Assay to monitor cytotoxicity in HepG2 cells - 0 hour (AID 1224882); further: nearly all actives have a fitted effect of over 35% in size; further: potency means the concentration at half of the fitted maximal effect
Summary of the method: as §6

[16] = A CellTox Green Cytotoxicity Assay to monitor cytotoxicity in HepG2 cells - 32 hour (AID 1224883); further: nearly all actives have a fitted effect of over 50% in size
Summary of the method: as §6

[17] = qHTS RealTime-Glo MT Cell Viability Assay in HepG2 cells - 16 hour (AID 1224885); further: nearly all actives have a fitted effect of over 50% in size
Summary of the method: as §1

[18] = qHTS RealTime-Glo MT Cell Viability Assay in HEK293 cells - 24 hour (AID 1224886)
Summary of the method: as §2

[19] = A CellTox Green Cytotoxicity Assay to monitor cytotoxicity in HEK293 cells - 8 hour (AID 1224884); further: nearly all actives have a fitted effect of over 35% in size
Summary of the method: as §3

[20] = qHTS RealTime-Glo MT Cell Viability Assay in HEK293 cells - 0 hour (AID 1224880)
Summary of the method: as §5

SMILES	outcome [1]	Potency [2]	Potency [3]	outcome [4]	Potency [5]	Potency [6]	outcome [7]	max response [8] [%]	Potency [9]	Potency [10]	outcome [11]	Potency [12]	Potency [13]	Potency [14]	Potency [15]	Potency [16]	outcome [17]	Potency [18]	Potency [19]	outcome [20]
CC(=O)OCCCc1ccccc1	inactive	inactive	inactive	inactive	inactive	inactive	inactive	4.03	inactive	inactive	inactive	inactive	inactive	inactive	inactive	inactive	inactive	inactive	–	–
FC(F)(F)c1ccc(Cl)cc1Cl	inactive	inactive	inactive	inactive	inactive	inactive	inactive	6.78	inactive	inactive	inactive	inactive	inactive	–	inactive	inactive	inactive	inactive	inactive	–
CCN1CN(CC)CN(CC)C1	inactive	inactive	inactive	inactive	inactive	inactive	inactive	4.59	inactive	inactive	inactive	inactive	inactive	–	inactive	inactive	inactive	inactive	–	inactive
CN(C)CCOCCN(C)CCO	inactive	inactive	inactive	inactive	inactive	inactive	inactive	-7.32	inactive	inactive	inactive	inactive	inactive	inactive	inactive	inactive	inactive	inactive	inactive	–
C[CH2][Ge]([Cl])([CH2]C)[CH2]C	inactive	inactive	inactive	inactive	inactive	inactive	inactive	1.99	inactive	inactive	inactive	inactive	inactive	inactive	inactive	inactive	inactive	inactive	inactive	–
CC(C)(C)NCCO	inactive	inactive	inactive	inactive	inactive	inactive	inactive	6.71	inactive	inactive	inactive	inactive	inactive	–	inactive	inactive	inactive	inactive	–	inactive
CC(=O)N1CCN(c2ccc(O)cc2)CC1	inactive	inactive	inactive	inactive	inactive	inactive	inactive	7.56	inactive	inactive	inactive	inactive	inactive	–	inactive	inactive	inactive	inactive	–	inactive
CCCO	inactive	inactive	inactive	inactive	inactive	inactive	inactive	1.64	inactive	inactive	inactive	–	–	inactive	inactive	–	inactive	inactive	inactive	inactive
CCCCCCCCCCCCCC(=O)OC	inactive	inactive	inactive	inactive	inactive	inactive	inactive	12.2	inactive	inactive	inactive	inactive	inactive	inactive	inactive	inactive	inactive	inactive	inactive	–
CCCCC(CC)CNC(=O)CC(C)OC(=O)CCC(=O)O (stereo not drawn)	inactive	inactive	inactive	inactive	inactive	inactive	inactive	3.69	inactive	23.9 µM (active)	inactive	26.8 µM (active)	–	inactive	26.8 µM (active)	–	inactive	inactive	inactive	inactive
CCNC(=O)/C=C/c1cccc(Br)c1	inactive	inactive	inactive	inactive	inactive	inactive	inactive	1.9	inactive	inactive	inactive	inactive	inactive	inactive	inactive	inactive	inactive	inactive	inactive	–
CCC(=O)OCCC(C)CCC=C(C)C (stereo not drawn)	inactive	inactive	inactive	inactive	inactive	inactive	inactive	-5.38	inactive	inactive	–	inactive	inactive	inactive	inactive	inactive	inactive	inactive	inactive	inactive
N#CCCOCCOCCC#N	inactive	inactive	inactive	inactive	inactive	inactive	inactive	9.79	inactive	inactive	inactive	inactive	inactive	inactive	inactive	inactive	inactive	inactive	inactive	–
COc1cccc2sc(N)nc12	inactive	inactive	inactive	inactive	inactive	inactive	inactive	-6.71	inactive	inactive	inactive	inactive	inactive	inactive	inactive	inactive	inactive	inactive	inactive	–

— PubChem BioAssay (Tox21)
